This is part of a sample that, as a whole, favours compounds with a hit. Of some 83,000 tested, about 20% had one in any assay.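 Testing used 96-well plates and a 48-hour single-concentration exposure. Example: -40 means 40% of the starting cells died.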 A number with no mark means an inactive call. The calls were made as follows: active = growth percent below 10; inactive = the rest.
test system: NCI-H322M lung; assay: NCI-60 one-dose screen, 48 h (100 = growth as untreated, 0 = no growth, -100 = all killed); settings: 10 µM unless noted

First: COc1ccc(Nc2ncccc2C(=O)NCc2cn(Cc3cccc(Oc4ccccc4)c3)nn2)c(OC)c1
Second: COc1ccc(Nc2ncccc2C(=O)NCc2cn(Cc3cccc(Oc4ccccc4)c3)nn2)cc1
The growth of the first is higher: 56.1% for the first, 46.1% for the second.

Going from `N/C(=N\S(=O)(=O)c1ccccc1)Nc1nc2ccccc2s1` to `O=C1C(Cl)=C(Nc2ccccn2)C(=O)c2ccccc21`, the growth rises from 91.1% to 115%.

Going from `O=S(=O)(NCCCNc1nccc(-n2ccc3cccnc32)n1)c1cccc(C(F)(F)F)c1` to `FC(F)(F)c1cccc(-c2cn3c(ccc4ccccc43)n2)c1`, the growth falls from 106% to 97.5%.

Compared with `COc1cc(NC(N)=NCCC(C)(C)Oc2ccc(C(F)(F)F)cc2)ncc1C#N`, `COc1ccc(CN2CCc3c(Sc4ccccc4)nc(N)nc3C2=O)c(OC)c1` is higher in growth: 20.5% for the first, 67.9% for the second.

First: COc1ccc2c(c1)[nH]c(=O)c1c3cc(OC)ccc3cn21
Second: Cc1c(C(=O)/C=C/c2csc3ccccc23)[n+](=O)c2ccccc2n1[O-]
The growth of the first is lower: 33.6% for the first, 81.8% for the second.

Going from `CCN(CC)CCC(CNc1ccnc2cc(Cl)ccc12)c1ccc(Cl)cc1` (centres undefined) to `c1ccc(-c2nnc(-c3ccccn3)s2)nc1`, the growth rises from 34.6% to 117%.

Compared with `Cc1ccc(S(=O)(=O)C2=C3C(=C(c4ccccc4)c4ccccc43)CN(S(=O)(=O)c3ccc(C)cc3)C2)cc1`, `COc1cc(/C=C/C(=O)N2CCN(C(=O)/C=C/c3cc(OC)c(OC)c(OC)c3)CC2)cc(OC)c1OC` is higher in growth: 93.8% for the first, 113% for the second.
